Laboratory results published in article PMC4336329 (PLoS ONE, 2015).
About 2,200 (0.71%) of roughly 310,000 compounds showed an effect of 50% or more. The effect is printed as a negative number. For the sample, strong results were picked, then their nearest neighbours and some compounds at random.

Each compound was assayed against human ether-à-go-go-related gene (hERG) potassium channel (human, UniProt Q12809) (assay: primary screen, population patch clamp on CHO cells stably expressing hERG; higher = less effect of the substance).
human ether-à-go-go-related gene (hERG) potassium channel, sequence (Q12809 whole entry, looked up): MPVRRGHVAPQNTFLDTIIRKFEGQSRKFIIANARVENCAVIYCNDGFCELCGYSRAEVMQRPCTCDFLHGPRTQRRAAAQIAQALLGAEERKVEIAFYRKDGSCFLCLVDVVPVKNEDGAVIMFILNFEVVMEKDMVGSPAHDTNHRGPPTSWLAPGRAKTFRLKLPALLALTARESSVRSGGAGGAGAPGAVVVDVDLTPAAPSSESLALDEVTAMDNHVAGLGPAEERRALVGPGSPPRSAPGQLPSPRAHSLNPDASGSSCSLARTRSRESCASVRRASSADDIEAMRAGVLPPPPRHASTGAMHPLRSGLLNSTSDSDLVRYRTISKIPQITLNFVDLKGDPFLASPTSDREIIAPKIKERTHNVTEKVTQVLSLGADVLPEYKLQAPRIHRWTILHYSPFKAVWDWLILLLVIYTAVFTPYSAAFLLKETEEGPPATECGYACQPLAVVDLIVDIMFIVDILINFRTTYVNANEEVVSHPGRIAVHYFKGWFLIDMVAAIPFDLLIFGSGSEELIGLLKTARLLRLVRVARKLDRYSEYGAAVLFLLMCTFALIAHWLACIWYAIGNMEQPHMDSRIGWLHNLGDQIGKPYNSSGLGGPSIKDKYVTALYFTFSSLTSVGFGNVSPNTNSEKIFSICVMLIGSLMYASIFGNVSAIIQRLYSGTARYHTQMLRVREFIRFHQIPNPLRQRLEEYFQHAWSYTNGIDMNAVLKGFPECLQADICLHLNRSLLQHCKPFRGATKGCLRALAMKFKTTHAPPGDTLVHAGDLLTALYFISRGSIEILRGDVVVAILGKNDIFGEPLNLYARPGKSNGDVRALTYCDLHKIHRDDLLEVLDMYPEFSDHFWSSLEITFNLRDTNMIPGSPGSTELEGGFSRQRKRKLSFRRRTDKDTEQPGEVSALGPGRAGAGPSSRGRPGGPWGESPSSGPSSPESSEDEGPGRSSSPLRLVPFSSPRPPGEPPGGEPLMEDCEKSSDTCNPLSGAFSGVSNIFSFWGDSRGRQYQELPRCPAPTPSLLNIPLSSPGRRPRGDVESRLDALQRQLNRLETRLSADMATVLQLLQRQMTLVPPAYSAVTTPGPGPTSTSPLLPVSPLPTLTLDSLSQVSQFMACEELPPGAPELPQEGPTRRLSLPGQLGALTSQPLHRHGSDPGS

Compound | hERG current change (%, negative = inhibition) at 1uM [%]
COc1ccc(C(=O)NC2CC2)cc1OC1CCN(Cc2cnn(C)c2)CC1 | 6.61
COc1ccccc1NC(=O)c1nc[nH]c1C(=O)Nc1ccccc1OC | 22.2
CCOc1cc2[nH]c(=S)n(Cc3ccc(C)o3)c(=O)c2cc1OCC | -3.56
c1ccc2[nH]c(NCCCN3CCOCC3)nc2c1 | 14.6
COC(=O)[C@H]1C[C@H](C(=O)O)[C@@H](C)C1(C)C | 9.34
CCC(=O)c1ccccc1OCCCN1CCC(Cc2ccccc2)CC1.O=C(O)C(=O)O | -87
COc1ccc(N(CC(O)CN2CCCCC2)S(=O)(=O)c2ccc(C)cc2)cc1 (stereo not shown) | -82.9
Clc1ccc(/C=N/Nc2nnc(-c3ncc[nH]3)c3ccccc23)cc1 | 4.89
CCOC(=O)C1=C(C)OC(N)=C(C#N)C1c1ccc(C)o1 (stereo not shown) | 7.95
COc1ccc(N2CCN(CC(=O)Nc3ccc(SC(F)F)cc3)CC2)cc1 | -35.8
COC(=O)c1sc(C(C)(C)C)cc1CS(=O)(=O)c1ccc(Cl)cc1 | 23.7
CCOC(=O)N1CCC(N2CCCC(C(=O)c3cccc(OC)c3)C2)CC1 (stereo not shown) | -13.2
Br.Cc1ccc(C)c(C(=O)CN2C3=NCCCN3c3ccccc32)c1 | -43
COc1ccc(Nc2nc(N)nc(CN3CCOCC3)n2)cc1 | 1.93
Brc1ccc2c(c1)OCCOCCOCCOCCOCCO2 | -78.6
O=C(NC12CC3CC(CC(C3)C1)C2)c1ccc(-c2cccc(Cl)c2)o1 | 21.9
CC1CCC(C(C)C)C(OC(=O)Cn2c(-c3ccccc3)[n+](C)c3ccccc32)C1.[Cl-] (stereo not shown) | -42.1
Cc1ccc(-n2cccn2)c(CN2CCCC(C(=O)c3ccc4c(c3)OCO4)C2)c1 (stereo not shown) | -83.5
COc1ccc(S(=O)(=O)N2CCOCC2)cc1NC(=O)c1ccc(-n2nc(C)cc2C)cc1 | 6.25
COc1ccc(-n2c(SCC(=O)N/N=C/c3ccccc3OCC(=O)O)nc3ccccc3c2=O)cc1 | 11.6

Compound | hERG current change (%, negative = inhibition) at 1uM [%]
CN(C)CCCOc1ccc2c(c1)Sc1ccccc1CC2=O.Cl | -53.3
CN1/C(=C\C=N\O)C(C)(C)c2ccccc21 | 14.7
O=C(NCc1ccc(F)cc1)C1CCN(C(=O)NCc2ccccc2)CC1 | 19.1
O=c1c2c3c(sc2n(CCN2CCOCC2)c(=O)n1Cc1ccco1)CCCCC3 | -9.12
Br.N=c1n(CCN2CCCCC2)c2ccccc2n1CC(=O)c1ccc(Cl)c(Cl)c1 | -14.7
COc1nc(Nc2ccc([N+](=O)[O-])cc2)nc(NC2CCCCC2)n1 | 11.2
CCOC(=O)C1(Cc2ccccc2C(F)(F)F)CCN(CCCn2cccn2)CC1 | -49.2
CCCNC(=O)COc1coc(CN2CCN(Cc3ccccc3)CC2)cc1=O | 15.2
CCN(CC(=O)Nc1ccccc1C(F)(F)F)C(=O)CCS(=O)(=O)c1ccc(Cl)cc1 | 9.68
CC1CCCCC1NC(=O)CCn1c(=O)sc2ccccc21 (stereo not shown) | 18
O=[N+]([O-])c1ccc(CS(=O)(=O)N2CCN(c3ccccc3)CC2)cc1 | -3.45
Cc1ccc(-c2csc(NC(=O)C3CSC4(C)CCC(=O)N34)n2)cc1 (stereo not shown) | 11.6
O=c1cccccc1NN=C1CCCCCC1 | 14.1
CCOC(=O)C1CCCN(CC(O)COC(c2ccccc2)c2ccccc2)C1 (stereo not shown) | -78.8
COc1ccc(C(C)n2c(C)c3c(C)nnc(C)c3c2C)cc1 (stereo not shown) | -52.3
O=C(/C=C/c1ccc(Cl)cc1)N1CCN(c2ccccc2[N+](=O)[O-])CC1 | -33.6
N#Cc1cccnc1N1CCN(C(=O)c2ccco2)CC1 | 12.7
CCCn1c(C)cc(/C=C(\C#N)C(=O)OCC(=O)N(C)c2c(N)n(Cc3ccccc3)c(=O)[nH]c2=O)c1C | 11
CCOCCCN(C)C1CCN(C(=O)c2oc3ccccc3c2NC(=O)COc2ccc(F)cc2)CC1 | -85.9
CCCCSc1nnc(-c2ccc(NC(=O)CCc3ccccc3)cc2)n1C | 19.5

Compound | hERG current change (%, negative = inhibition) at 1uM [%]
COC(=O)c1ccc2nc(NC(=O)CN3C(=O)CCC3=O)sc2c1 | 14.3
CN(C)c1cccc(C(=O)OC(C(=O)Nc2ccc(Cl)cc2C(F)(F)F)c2ccccc2)c1 (stereo not shown) | 0.322
Cc1ccccc1-c1noc(CCC(=O)NCCc2ccccc2)n1 | 10.4
CC(=O)NS(=O)(=O)c1ccc(NC(=O)C2C3C=CC(C3)C2C(=O)O)cc1 (stereo not shown) | 7.33
COc1ccc(Cn2cc3c(-c4ccc(F)cc4)nnc-3c3cc(OC)c(OC)cc32)cc1 | -75.6
Cn1cc(CNCc2ccc(-n3cccn3)cc2)c(-c2ccccc2F)n1 | -35.4
Cc1nc(NC(=O)c2ccccc2)sc1C | 16.6
COc1ccc(NS(=O)(=O)NC(=O)c2c[nH]c3ccccc23)cc1 | 9.58
O=C(CCCN1C(=O)C2CCCCN2C1=O)N1CCN(c2ccc([N+](=O)[O-])cc2)CC1 (stereo not shown) | -78.5
COc1ccc(NC(=O)c2cccc(S(=O)(=O)N3CCCC3)c2)cc1OC | 2.14
Cc1cccn2c(=O)c3cc(C(=O)NCCN4CCOCC4)c(=N)n(CCN4CCOCC4)c3nc12 | 12.2
CN1CCN(C(=O)C2CCC(=O)N(Cc3cccc(C(F)(F)F)c3)C2)CC1 (stereo not shown) | 6.99
COc1ccc(C)cc1NC(=O)COC(=O)C1CC1 | 6.74
CCCCn1c(N)c(N(CCOC)C(=O)c2ccc(-c3cccc(C(F)(F)F)c3)o2)c(=O)[nH]c1=O | 10.2
CC1(C)Cc2c(cnn2-c2ccc(F)cc2)C(NC(=O)c2ccoc2)C1 (stereo not shown) | -95.7
COc1ccc(C2CCCN2C(=S)Nc2cccc(Cl)c2C)cc1OC (stereo not shown) | 2.08
CCCc1cc(=O)n2[nH]c(NCc3c(F)cccc3Cl)nc2n1 | 12.7
COc1ccc(C(=O)C2CCCN(Cc3cn[nH]c3-c3ccc(F)cc3)C2)cc1OC (stereo not shown) | -25.9
